An excerpt weighted towards active compounds, which were near 0.69% of everything screened.
Tb PFK inh: blocks T. brucei phosphofructokinase; O15648; T. brucei PFK, ADP-Glo luminescence; Potency, µM (doses to about 57.5 µM), for inactives: at the highest dose activity, negative = inhibition, actives largely listed as inhibitors; 0.17% of 330,000 active; AID 485367;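 also: potency is read from the fitted curve at half-maximal effect; 0% = uninhibited 1x PFK enzyme wells and -100% = no-enzyme wells; nearly all actives have a fitted effect of over 60% in size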
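Luminescent ADP detection (ADP-Glo, two-step: ATP depletion then ADP-to-ATP conversion for luciferase) reported PFK activity after 45 min room-temperature reaction of 1.25 nM enzyme with 0.5 mM F6P and 0.1 mM ATP at pH 8.0.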
PKM2 activator: PKM2 (human) enzyme activation | purified PKM2, Kinase-Glo ATP luminescence, activation; response scale: 0% is enzyme alone, no compound | P14618 | Potency, µM (series often up to 57.5 µM), for the others: at the highest dose activation, usual class: activators | 0.34% of 260,000 active; also: potency is read from the fitted curve at half-maximal effect; % is scaled to controls: 0 for no effect and ±100 for the full control effect; nearly all actives have a fitted effect of over 55% in size
Target sequence (P14618 whole entry, looked up): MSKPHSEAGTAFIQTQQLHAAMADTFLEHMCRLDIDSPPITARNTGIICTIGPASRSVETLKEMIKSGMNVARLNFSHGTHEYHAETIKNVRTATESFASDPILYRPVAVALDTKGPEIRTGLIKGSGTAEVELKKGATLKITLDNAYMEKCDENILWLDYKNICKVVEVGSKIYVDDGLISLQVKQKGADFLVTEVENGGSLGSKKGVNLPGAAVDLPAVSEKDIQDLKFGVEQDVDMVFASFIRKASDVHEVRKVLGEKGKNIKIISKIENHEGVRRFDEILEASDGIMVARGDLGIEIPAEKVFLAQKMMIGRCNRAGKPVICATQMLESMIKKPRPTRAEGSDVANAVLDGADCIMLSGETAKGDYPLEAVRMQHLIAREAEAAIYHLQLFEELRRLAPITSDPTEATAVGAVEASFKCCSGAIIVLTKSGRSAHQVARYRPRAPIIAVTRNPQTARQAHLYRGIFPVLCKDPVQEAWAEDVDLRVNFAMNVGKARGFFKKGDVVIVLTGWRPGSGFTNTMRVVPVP
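Kinase-Glo luminescence reports ATP generated from ADP (0.1 mM) and PEP (0.5 mM) by purified hPK-M2 after 1 h at room temperature, pH 7.2 imidazole buffer; intermediate enzyme activity allows detecting inhibitors and activators.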
Integrin act MD: activators of alpha7 integrin expression for muscular dystrophy. alpha7betagal myoblasts, beta-gal FDG fluorescence, 48 h. Potency, µM (doses to about 38.3 µM), for the others: at the highest dose activation, hits mostly activators. 0.064% of 350,000 active;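 also: potency is read from the fitted curve at half-maximal effect; 100% = response of the positive control SU9516; nearly all actives have a fitted effect of over 60% in size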
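Alpha7betagal+/- myoblasts (passage 13) were plated 16-24 hr, then exposed to compounds (1:260 dilution of DMSO stock) for 48 hours at 37C. After MPER lysis, β-galactosidase reporter activity was read as FDG fluorescence (ex 480/em 540) after 30 minutes.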
A-T KAP1 phos: potential ataxia-telangiectasia treatment. F2112 A-T fibroblasts, KAP-1 phosphorylation AlphaLISA; neocarzinostatin DNA damage 30 min before lysis. Potency, µM (top dose mostly 57.5 µM), for the others: top-dose activation, actives largely listed as activators. 0.19% of 320,000 active; also: potency is read from the fitted curve at half-maximal effect; % of control where 0% means no effect; nearly all actives have a fitted effect of over 45% in size
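ATM-like activity read as KAP-1 phosphorylation via AlphaLISA donor/acceptor antibody pairs after lysis and 6 hr at 25C. Cells were ATM-null patient fibroblasts (F2112, hTERT), dosed 60 min, then exposed to the DSB inducer NCS for 30 min.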
IL2 activator: activates IL-2 in a cell-based reporter assay | IL-2 activation reporter assay, cell-based qHTS; stimulated with anti-CD3/CD4/CD28 beads; in transgenic mouse T cells | activation, % (series mostly up to about 46 µM) | 0.065% of 360,000 active | AID 652025; in the data active = activation above about 50%; inconclusive = mostly about 30% to 49%; also: 0% is about no effect
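Readout is EGFP and DsRed signal by fluorescent plate cytometry after 18 h at 37 degrees C. Transgenic mouse T cells (750/well) received compound for 60 min before bead stimulation (anti-CD3, anti-CD4, anti-CD28); memory T cells served as non-tolerant control.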
TCR activator: activates T cell receptor signaling; primary human leukocytes, anti-CD3, IL-2 HTRF, 48 h; Potency, µM (titrated, usually from 9.22 µM), for inactives: at the highest dose activation of IL-2 secretion, usual class: activators; 330,000 tested, under 10 active; also: % of control where 0% means no effect
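Human primary leukocytes + a-CD3 beads + cpd, 48 hr; IL-2 in supernatant by HTRF (ex 320nm / em 665nm). No co-stimulatory signal supplied.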
Active calls of the source: *; ? = inconclusive; · = no result given; [ ] = dose if it differs, or a comment. Unless noted, calls follow the shape of the dose curve; as a rule, active = well fitted curve in the direction sought with a large enough effect; inconclusive = small, poorly fitted or top-dose-only effect, or another doubt; inactive = no such curve, though single readings can be large; an effect the other way counts as inactive or inconclusive.

SMILES	Tb PFK inh	PKM2 activator	Integrin act MD	A-T KAP1 phos	IL2 activator	TCR activator
CCCOc1ccc(C(=O)CCC(=O)OCC(=O)Nc2ccc(Oc3ccccc3)cc2)cc1	2%	3%	·	-1%	·	0%[46.1 µM]
Cc1cccc2cc(COC(=O)COc3ccccc3)c(=O)[nH]c12	-2%	-17%	13%	22µM*	0	-6%
O=C(CSc1nc2ccc(Cl)cc2[nH]1)c1ccc2c(c1)OCO2	-2%	7.9µM*	22%	2%	-2	0%
O=C(c1ccc(Cn2cc(Br)cn2)cc1)N1CCN(c2ccccc2)CC1	-5%	4.5µM*	27%	4%	-1	·
Cn1c(=O)c(=O)n(C)c2cc(S(=O)(=O)N3CCN(c4ccccc4F)CC3)ccc21	1%	-1%	-8%	·	1	3%
COC(=O)CCN(C1CCCCC1)S(=O)(=O)c1ccc(S(=O)(=O)N2CCCCC2)cc1	1%	28µM*	46%	-8%	-2	-4%
Cn1c(-c2ccccc2)nc2cnccc21	-2%	-8%	18%	20µM*	-2	-1%
COc1ccc2nc(N3CCCC3)c(C#N)cc2c1	1%	6%	0%	·	3	-3%
COc1ccc(C(CNC(=O)C(=O)NC2CCCC2)N2CCN(C)CC2)cc1 (configuration not stated)	-13%	·	-5%	3%	0	-4%
COc1cc(C=C(c2nc3ccccc3s2)c2nc3ccccc3s2)ccc1O	1%	-1%	0%	0%	-2	-8%[46.1 µM]
Cc1ccc(C)n1-c1ccc(C(=O)O)cc1	11µM*	21%	·	·	·	·
Cc1cc(=O)n2nc(-c3ccccc3)sc2n1	-9%	2%	12%	-2%	0	-6%
O=S(=O)(c1ccccc1)c1ccc(NCc2ccco2)cc1	1%	32µM*	12%	7%	1	2%
C=COCCNC(=O)Nc1ccc(Cl)c(Cl)c1	15µM*	0%	?	10%	-1	2%[46.1 µM]
C=C(C)Cn1c(SCC(=O)N/N=C/c2ccccc2OCC(=O)O)nnc1-c1ccc(Br)cc1	0%	-12%	29%	40µM*	0	-5%
CCCCN(C)C1=CC2=CC(=C(C#N)C#N)CCC2CC1 (configuration not stated)	7%	0%	-258%	4%	-5	-7%[46.1 µM]
Cc1cc(NC(=O)CSc2ncccn2)no1	0%	7%	6%	-4%	1	0%[46.1 µM]
Cc1cccc(CN2CCN(c3nc4nonc4nc3NC3CC3)CC2)c1	-2%	2%	36%	-5%	1	-3%
COc1ccc(C(=O)/C=C/C(=O)N(CC(=O)NCCC(C)C)Cc2cccs2)c(O)c1	-3%	22µM*	0%	8%	-1	-10%
CCOC(=O)COc1ccc(S(=O)(=O)N2CCN(c3ccccc3)CC2)cc1	-4%	7%	1%	25µM*	1	0%[46.1 µM]
COC(=O)CC1c2ccccc2C(Cc2ccc3c(c2)OCO3)=C(C)N1C(=O)OC (configuration not stated)	·	-16%[11.5 µM]	·	·	·	·
CCn1c(N)c(C(=O)NCc2ccc3c(c2)OCO3)sc1=S	-16%	5µM*	-12%	1%	-2	-8%
CN1CCN(CCCNC(=O)Cn2ncc3c4ccccc4n(C)c3c2=O)CC1	9%	-2%	-16%	0%	1	4%[46.1 µM]
Oc1ccc(NCc2ccc(OCc3ccccc3)cc2)cc1	-16%	·	-74%	40µM*	-1	3%
O=C(COc1ccc(-c2nnco2)cc1)N1CCN(S(=O)(=O)c2ccc3ccccc3c2)CC1	5%	7.1µM*	-11%	-8%	0	-2%
COc1ccc(-c2nc3c(c4c2C[C@H](c2ccccc2)OC4)CN(S(=O)(=O)c2ccc4c(c2)OCCN4C)CC3)c(C)c1	·	-6%[11.5 µM]	·	·	·	·
c1ccc(N2N=C(c3cccs3)CC2c2ccco2)cc1 (configuration not stated)	1%	1%	-25%	28µM*	0	-1%

Screening data as filed in PubChem BioAssay.
